Screening data as filed in PubChem BioAssay.
IDE exosite FP: insulin-degrading enzyme (human) exo-site inhibition. P14735. 17,000 compounds, 6.3% hits. AID 1259349. z-score at 20 µM. purified IDE, FL-6b probe fluorescence polarization; hits give low values;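 active = z-score of -3 or lower, meaning strong loss of probe binding signal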;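 also: His-tagged human IDE residues 42-1019 made in E. coli with 30 nM FL-6b probe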
Target sequence (P14735 42-1019 limits assumed): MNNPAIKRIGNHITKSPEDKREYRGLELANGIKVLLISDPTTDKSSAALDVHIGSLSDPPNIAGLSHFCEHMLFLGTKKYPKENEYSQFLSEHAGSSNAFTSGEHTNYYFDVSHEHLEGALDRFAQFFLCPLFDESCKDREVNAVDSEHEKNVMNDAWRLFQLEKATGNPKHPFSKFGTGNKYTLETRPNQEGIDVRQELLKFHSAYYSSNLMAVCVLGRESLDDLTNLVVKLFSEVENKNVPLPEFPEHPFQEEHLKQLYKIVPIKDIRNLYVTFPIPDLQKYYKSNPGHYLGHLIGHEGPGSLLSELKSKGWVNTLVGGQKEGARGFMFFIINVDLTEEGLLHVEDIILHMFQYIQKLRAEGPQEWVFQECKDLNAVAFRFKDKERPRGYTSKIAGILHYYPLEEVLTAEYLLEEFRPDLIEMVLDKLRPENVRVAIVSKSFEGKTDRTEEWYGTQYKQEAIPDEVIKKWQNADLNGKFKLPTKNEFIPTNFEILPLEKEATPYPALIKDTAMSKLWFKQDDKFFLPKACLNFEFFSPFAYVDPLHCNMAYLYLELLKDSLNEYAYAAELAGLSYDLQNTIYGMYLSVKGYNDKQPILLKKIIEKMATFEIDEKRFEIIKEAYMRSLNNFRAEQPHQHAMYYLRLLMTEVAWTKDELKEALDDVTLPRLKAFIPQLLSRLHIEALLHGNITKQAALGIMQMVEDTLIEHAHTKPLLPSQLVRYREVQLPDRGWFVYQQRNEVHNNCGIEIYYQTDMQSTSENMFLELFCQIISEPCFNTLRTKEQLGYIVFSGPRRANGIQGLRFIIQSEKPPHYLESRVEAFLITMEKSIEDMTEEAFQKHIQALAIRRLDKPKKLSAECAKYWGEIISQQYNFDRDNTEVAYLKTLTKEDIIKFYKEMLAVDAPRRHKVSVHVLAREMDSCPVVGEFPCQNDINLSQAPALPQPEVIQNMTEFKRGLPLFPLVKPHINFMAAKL
Active calls of the source: *. Many of the other results were omitted from the sample, so hits are more common in it than they were.

SMILES | IDE exosite FP
Cn1cnc(S(=O)(=O)N2CCCCN3[C@H](C2)[C@H](c2ccc(-c4ccc(F)cc4)cc2)[C@@H]3CO)c1 | 2.9
CCC(=O)N1CCCCN2[C@H](CO)[C@H](c3ccc(C#Cc4ccccc4F)cc3)[C@@H]2C1 | -5.9*
COc1ccccc1S(=O)(=O)N1C[C@@H]2N[C@H](C1)C2c1ccc(-c2cccnc2)cc1 (stereo not given in full) | 1.1
CC(=O)NC[C@@H]1[C@@H](c2ccc(-c3ccccc3F)cc2)[C@@H](CO)N1CCC(F)(F)F | -0.37
COCC#Cc1ccc([C@@H]2[C@H](CO)N3CCCCN(S(=O)(=O)c4ccccc4C)C[C@@H]23)cc1 | -3.1*
CC(=O)N1[C@H](CNC(=O)C2CC2)[C@H](c2ccc(-c3ccccc3)cc2)[C@@H]1CO | -1.1
Cn1cnc(S(=O)(=O)N2CCCCN3[C@H](CO)[C@@H](c4ccc(-c5ccc(F)cc5)cc4)[C@H]3C2)c1 | 2.2
CO[C@@H](CN(C)Cc1ccc(-c2ccccn2)cc1)[C@@H](C)CN(C(=O)Nc1ccc(F)cc1)[C@@H](C)CO | 1.2
C[C@@H]1CN([C@H](C)CO)C(=O)c2ccccc2-c2ccccc2CO[C@H]1CN(C)S(=O)(=O)c1cccc(C#N)c1 | 0.23
COc1ccc(-c2ccc([C@@H]3[C@@H](CO)N(C(=O)C4CCOCC4)[C@H]3C#N)cc2)cc1 | -1
Cc1ccccc1-c1ccc([C@H]2[C@@H](CO)N3CCCCN(C(=O)c4cccnc4)C[C@H]23)cc1 | -16*
N#C[C@@H]1[C@H](c2ccccc2C2=CCCCC2)[C@@H](CO)N1C(=O)CN1CCOCC1 | 0.69
Cn1cnc(S(=O)(=O)N2CCCCN3[C@H](CO)[C@H](c4ccc(-c5ccc(F)cc5)cc4)[C@@H]3C2)c1 | 3.9
O=C(c1ccc(F)cc1)N1CCCCN2[C@H](C1)[C@H](c1ccc(/C=C/c3ccccc3)cc1)[C@@H]2CO | 5.3
N#C[C@@H]1[C@H](c2ccc(C#Cc3ccccc3F)cc2)[C@H](CO)N1C(=O)c1cccnc1 | -1.7
C[C@@H]1CN([C@H](C)CO)C(=O)c2cccc(NC(=O)Nc3ccc(F)cc3)c2O[C@H]1CN(C)S(=O)(=O)c1ccc(Cl)cc1 | 0.33
C[C@@H](NC(=O)[C@@H]1[C@@H](CO)[C@@H]2Cn3c(cccc3=O)[C@@H]2N1CCC(F)(F)F)c1ccccc1 | 0.37
CCCC#Cc1ccc([C@H]2[C@@H](CO)N3C(=O)CN(C(=O)c4cccc(F)c4)C[C@H]23)cc1 | 0.64
OC[C@H]1[C@H](c2ccc(C#Cc3ccccc3)cc2)[C@@H]2CN(Cc3cncnc3)CCCCN12 | -4.5*
CN(C)C(=O)c1cccc(-c2ccc([C@H]3[C@@H](CO)N(C(=O)C4CC4)[C@H]3C#N)cc2)c1 | 1.5
O=C(c1ccccn1)N1CC(=O)N2[C@H](CO)[C@H](c3ccc(C#CCc4ccccc4)cc3)[C@@H]2C1 | -1.8
Cc1cccc(-c2ccc([C@H]3[C@H](CO)N4CCCCN(Cc5cncnc5)C[C@@H]34)cc2)c1 | -7.4*
O=C(NCC[C@H]1CC[C@@H](NC(=O)C2CCOCC2)[C@H](CO)O1)c1cc(Cl)cc(Cl)c1 | -0.18
O=C1CN(S(=O)(=O)Cc2ccccc2)C[C@H]2[C@H](c3ccc(C#Cc4ccccc4)cc3)[C@H](CO)N12 | -1.5
COc1ccc2c3c([nH]c2c1)[C@@H](CO)N(C)CC31CN(S(C)(=O)=O)C1 | 0.18
SMILES | IDE exosite FP
C/C=C/c1ccc([C@@H]2[C@H](CO)N(C(=O)CC)[C@H]2CNC(=O)CC)cc1 | 3.2
COc1cccc(S(=O)(=O)N2CCCCN3[C@H](C2)[C@@H](c2ccc(-c4ccccc4)cc2)[C@@H]3CO)c1 | 3
O=C(c1cccc(F)c1)N1CCCCN2[C@H](C1)[C@@H](c1ccc(-c3ccccc3)cc1)[C@@H]2CO | -0.62
O=C(Cc1ccccn1)N1CC2(C1)[C@@H](c1ccccc1)[C@H](CO)N2C(=O)c1ccncc1 | -3.6*
O=C(c1cccnc1)N1CC(=O)N2[C@H](CO)[C@H](c3ccc(-c4cccnc4)cc3)[C@H]2C1 | -0.66
O=C(CC1CC1)N1CC(=O)N2[C@H](C1)[C@H](c1ccc(C#Cc3ccc(F)cc3)cc1)[C@@H]2CO | -1.7
CN(C)CC#Cc1ccc([C@@H]2[C@H]3CN(C(=O)c4cccnc4)CC(=O)N3[C@H]2CO)cc1 | 0.46
Cc1ccccc1-c1ccc([C@H]2[C@H]3CN(C(=O)NC4CCCC4)CC(=O)N3[C@H]2CO)cc1 | -12*
Cc1cccc(-c2ccc([C@H]3[C@H](CO)N4CCCCN(CCC(F)(F)F)C[C@@H]34)cc2)c1 | -0.21
CO[C@@H]1CN(C)C(=O)c2ccc(NC(=O)Nc3ccccc3)cc2OC[C@@H](C)N(C(=O)CC2CC2)C[C@H]1C | 0.33
Cn1cnc(S(=O)(=O)N2CCCCN3[C@@H](CO)[C@@H](c4ccc(-c5cccc(F)c5)cc4)[C@@H]3C2)c1 | -4.6*
O=C(Nc1ccccc1F)N1CC(=O)N2[C@H](CO)[C@@H](c3ccc(C#CC4CC4)cc3)[C@H]2C1 | -0.45
Cc1ccccc1-c1ccc([C@@H]2[C@H]3CN(C(=O)c4cccnc4)CC(=O)N3[C@H]2CO)cc1 | -20*
COc1cccc(C#Cc2ccc([C@@H]3[C@@H](CO)N4C(=O)CN(C(=O)C5CC5)C[C@H]34)cc2)c1 | -1.9
O=C(C1CCOCC1)N1C[C@@H]2N[C@H](C1)C2c1ccc(-c2cccc(F)c2)cc1 (stereo not given in full) | 4.2
